The source of these data is PubChem BioAssay (NCI).

The panel holds about 79,000 compounds, 15% with a hit somewhere; the sample as a whole holds those more often. Values without a mark were called inactive. Activity calls are given as the source filed them. No stated cut-off is given here; in the data, active means growth inhibition above about 70%; inactive means the rest.

Experiment [1] in a line: NCI Yeast Anticancer Drug Screen. Data for the rad50 strain (AID 155).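 Further: 0% = growth of vehicle-only cultures of the same strain.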 As to conditions: S. cerevisiae rad50 strain growth inhibition; at 50.0 µM; hits give high values. In a few lines: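 Cells are treated with compound, grown, and their growth is then scored against vehicle-only cultures of the same repair-deficient yeast strain.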
A short description of experiment [2]: NCI Yeast Anticancer Drug Screen. Data for the mec2-1 strain (AID 157). The settings on record: S. cerevisiae mec2-1 strain, at 50.0 µM, hits give high values. In a few lines: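 Strain: mec2-1 (DNA repair/cell cycle alteration). Compound exposure, then growth measured; inhibition expressed relative to vehicle.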
The nature of experiment [3]: NCI Yeast Anticancer Drug Screen. Data for the sgs1 mgt1 strain (AID 161).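 Further: 0% = growth of cultures given vehicle only.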 The settings on record: S. cerevisiae sgs1 mgt1 strain, at 50.0 µM, hits give high values. In a few lines:
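Inhibition of yeast growth, normalised to vehicle-treated controls, is reported for a strain bearing genetic alterations in DNA damage repair.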

A short description of experiment [4]: NCI Yeast Anticancer Drug Screen. Data for the cln2 rad14 strain (AID 165).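 Further: 0% = growth equal to vehicle treated cultures.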 As to conditions: S. cerevisiae cln2 rad14 strain, at 50.0 µM, hits give high values. In a few lines:
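Compounds are applied to the cln2 rad14 yeast strain, and growth is then compared with that of vehicle-treated cultures to give inhibition.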

A short description of experiment [5]: NCI Yeast Anticancer Drug Screen. Data for the bub3 strain (AID 167). The settings on record: S. cerevisiae bub3 mutant strain, at 50.0 µM, hits give high values. The essentials: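 Part of a panel of yeast mutants defective in DNA damage repair or cell cycle regulation. Each strain is grown with compound, and inhibition is calculated relative to solvent-treated cultures.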

Experiment [6] in a line: NCI Yeast Anticancer Drug Screen. Data for the mlh1 rad18 strain (AID 175). The settings on record: S. cerevisiae mlh1 rad18 strain growth inhibition; at 50.0 µM; hits give high values. In a few lines: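 Read-out is yeast growth inhibition, calculated against vehicle-only controls. The compound was applied to a strain engineered with DNA damage repair alterations.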

Regarding `CCOC(=O)CCc1ccc(NC(=O)/C=C/c2ccc([N+](=O)[O-])o2)cc1`, the growth inhibition was 55% in experiment [1]; 29.1% in experiment [2]; 56.3% in experiment [3]; 53.8% in experiment [4]; 34.8% in experiment [5]; 36.7% in experiment [6].
For the compound `CCOC(=O)/C(Cl)=C1\SN(C(=O)OCC)N=C1C`, the growth inhibition in experiment [1] is -7.65%; in experiment [2], -3.7%; in experiment [3], -11.4%; in experiment [4], 54.7%; in experiment [5], 3.8%; in experiment [6], 3.65%.
Take `CCN(CC)Cc1ncccc1O`: the growth inhibition in experiment [1] is 8.5%; in experiment [2], -15.8%; in experiment [3], -22.4%; in experiment [4], -2.25%; in experiment [5], -5.8%; in experiment [6], 16.1%.
For the compound `CC1(C(=O)O)CCCC1C(CCC(=O)O)C(=O)O` (stereo not given), the growth inhibition in experiment [1] is -13.8%; in experiment [2], 15.1%; in experiment [3], 0.55%; in experiment [4], -19.6%; in experiment [5] it was -6.9%; in experiment [6] it was -35.1%.
As for `CC1C2=C(CC(C)(C)CC2=O)OC2=C1C(=O)CC(C)(C)C2`, the growth inhibition in experiment [1] is -16.1%; in experiment [2], -7.9%; in experiment [3], -7.8%; in experiment [4] it was -5.3%; in experiment [5], 4.65%; in experiment [6], -3.5%.
For the compound `O=C1CC2COc3ccccc3C2=NN1c1ccccc1` (stereo not given), the growth inhibition was 13.6% in experiment [1]; 4.3% in experiment [2]; 4.7% in experiment [3]; 1.35% in experiment [4]; -4.15% in experiment [5]; 10.2% in experiment [6].
For `COc1ccc(C(C)c2cc3c(cc2OC)OCO3)cc1OC` (stereo not given), the growth inhibition is -4.95% in experiment [1]; -6.7% in experiment [2]; 11.1% in experiment [3]; 5.2% in experiment [4]; 16.9% in experiment [5]; 25.3% in experiment [6].
For the compound `Cc1cccc(C)c1NC(=O)C(=O)CC(=O)/C=C/c1ccccc1`, the growth inhibition in experiment [1] was -14.5%; in experiment [2], -20.2%; in experiment [3], -30.6%; in experiment [4] it was 3.05%; in experiment [5] it was -23.1%; in experiment [6], -28.7%.
Turning to `Nc1ccc(S(=O)(=O)c2cnc(N)s2)cc1`, the growth inhibition in experiment [1] was -4%; in experiment [2], 4.25%; in experiment [3] it was 27.8%; in experiment [4], -3.25%; in experiment [5], -11.2%; in experiment [6], 11.4%.
As to `CCOC(=O)c1cn(CC)c2ccc3ccsc3c2c1=O`, the growth inhibition in experiment [1] is -18.2%; in experiment [2], -40.4%; in experiment [3], -15.5%; in experiment [4] it was 10.2%; in experiment [5], -9.4%; in experiment [6], -30.9%.
Take `COc1cc2c(cc1OC)C(CCN)NCC2` (stereo not given): the growth inhibition in experiment [1] is -8.75%; in experiment [2] it was 7.2%; in experiment [3], -2.55%; in experiment [4], 7.3%; in experiment [5], -3.95%; in experiment [6] it was -9.25%.
`O=C(O)C1CC(Br)C(Br)CC1C(=O)Nc1cccc2ccccc12` (stereo not given): the growth inhibition was 11.8% in experiment [1]; 6.45% in experiment [2]; 2.85% in experiment [3]; -39.3% in experiment [4]; 1.3% in experiment [5]; 32.1% in experiment [6].
For the compound `O=[N+]([O-])c1cc([N+](=O)[O-])c2ccccc2c1NS(=O)(=O)c1ccc(Br)cc1`, the growth inhibition is 7.35% in experiment [1]; 18.9% in experiment [2]; 36.4% in experiment [3]; 0.7% in experiment [4]; 36% in experiment [5]; 70.5% (active) in experiment [6].
Consider `CC1(c2ccc[n+](Cc3ccccc3)c2)OCCO1`, for which the growth inhibition in experiment [1] is -15.7%; in experiment [2], -31.1%; in experiment [3], -12.8%; in experiment [4], -11.2%; in experiment [5], -39.6%; in experiment [6], -27.1%.
As for `Cc1nc2c(=O)n(C)c(=O)n(C)c2nc1CCC(=O)O`, the growth inhibition is -16.1% in experiment [1]; -3.9% in experiment [2]; -1.4% in experiment [3]; -52.5% in experiment [4]; 5.2% in experiment [5]; -5.6% in experiment [6].
Take `Fc1ccc(C(Nc2nncs2)Nc2nncs2)c(F)c1`: the growth inhibition was -0.8% in experiment [1]; -13.8% in experiment [2]; 12.6% in experiment [3]; -44.1% in experiment [4]; -35.8% in experiment [5]; 9.7% in experiment [6].
In the case of `COC1Cc2c(C)c(OC(C)=O)c3cccnc3c2O1` (stereo not given), the growth inhibition is 18.6% in experiment [1]; -17.4% in experiment [2]; 10.8% in experiment [3]; 18.6% in experiment [4]; 4.25% in experiment [5]; 5.65% in experiment [6].
As to `COc1ccc(-c2cc(C(=O)O)c3cccc(C)c3n2)cc1`, the growth inhibition in experiment [1] was 35.6%; in experiment [2], -1.7%; in experiment [3] it was 35%; in experiment [4], 36.1%; in experiment [5] it was 23.8%; in experiment [6], 47.1%.
Turning to `CCCCCCCCC(=O)OCC(=O)N(C)C`, the growth inhibition is 15.6% in experiment [1]; 8.8% in experiment [2]; 6.35% in experiment [3]; 13.3% in experiment [4]; 2.9% in experiment [5]; 9.4% in experiment [6].
Regarding `CC(C)N(C(=O)c1ccc([Si](C)(C)C)c(C(=O)N(C(C)C)C(C)C)n1)C(C)C`, the growth inhibition was 30.6% in experiment [1]; 19.8% in experiment [2]; 20.9% in experiment [3]; 9.4% in experiment [4]; 0.1% in experiment [5]; 28.5% in experiment [6].
